Sampled rows, rich in hits. Any-hit rate of the full collection: about 2.3%.
MEKK3 PB1 HTS: MEKK3-MEK5 PB1 interaction, increase or decrease. hit rate 1.4% among 290,000. bead-based flow cytometry, Alexa488-MEK5 binding to MEKK3; actives lie on both sides; 0 = blocked by unlabeled MEK5, 100 = vehicle. AID 1529. binding response (% of control), % at 10 µM;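 active means binding response more than 3 SD above or below the average of its plate-row segment, actives on both sides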;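 further: Alexa488 bead fluorescence after subtracting the streptavidin-only scavenger bead signal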
Target sequence (Q99759 whole entry, looked up): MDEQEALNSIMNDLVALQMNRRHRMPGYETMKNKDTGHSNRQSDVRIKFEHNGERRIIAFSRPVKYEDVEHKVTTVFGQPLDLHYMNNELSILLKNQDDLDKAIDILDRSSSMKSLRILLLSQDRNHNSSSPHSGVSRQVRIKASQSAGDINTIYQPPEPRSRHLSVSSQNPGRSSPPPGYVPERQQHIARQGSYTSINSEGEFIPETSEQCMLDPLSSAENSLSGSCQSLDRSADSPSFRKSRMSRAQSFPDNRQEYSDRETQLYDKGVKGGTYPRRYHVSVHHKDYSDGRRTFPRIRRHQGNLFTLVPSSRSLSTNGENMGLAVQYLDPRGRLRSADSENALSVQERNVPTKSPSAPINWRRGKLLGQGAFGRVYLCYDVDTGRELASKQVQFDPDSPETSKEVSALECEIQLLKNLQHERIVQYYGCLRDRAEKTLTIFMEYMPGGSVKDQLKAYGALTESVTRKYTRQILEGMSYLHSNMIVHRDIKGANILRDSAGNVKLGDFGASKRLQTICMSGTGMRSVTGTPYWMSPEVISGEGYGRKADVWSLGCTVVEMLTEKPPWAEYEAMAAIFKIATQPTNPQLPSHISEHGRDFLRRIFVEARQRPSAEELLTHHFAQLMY
MEKK2 WT-MEK5: raises or lowers MEK5 binding to wildtype human MEKK2 PB1 domain; Q9Y2U5; bead flow cytometry, Alexa488-MEK5 binding to MEKK2 WT; actives lie on both sides; binding response (% of control), % at 10 µM; hit rate 1.1% among 290,000; AID 1531; in the data active means binding response below about 67% or above about 130%
UBC13 polyUb: inhibitors of human UBC13 polyubiquitin chain formation. P61088. TR-FRET. inhibition, % at 20 µM. hit rate 0.47% among 330,000; in the data active means inhibition above about 45%, passing the limit was not always enough
MEKK2 mut-MEK5: signal of MEK5 binding to mutant human MEKK2 PB1 domain. bead flow cytometry, Alexa488-MEK5 binding to MEKK2 mutant. percent response, % at 10 µM. hit rate 0.35% among 290,000. AID 1530; in the data active means percent response above about 24%, passing the limit was not always enough
MEKK2wt confirm: raises or lowers MEK5 binding to wildtype human MEKK2, retest | shares compounds with MEKK3 PB1 HTS | hit rate 2.4% among 5,900 | bead flow cytometry, Alexa488-MEK5 binding to MEKK2 WT; actives lie on both sides | binding response (% of control), % at 10 µM; in the data active means binding response below about 16% or above about 210%; inactive means in between
MEKK2mut confirm: signal of MEK5 binding to mutant human MEKK2, retest; shares compounds with MEKK3 PB1 HTS; bead flow cytometry, Alexa488-MEK5 binding to MEKK2 mutant; percent response, % at 10 µM; hit rate 2% among 5,900; AID 1893; in the data active means percent response mostly above about 71%, no sharp cut-off; inactive means mostly below about 38%;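 further: higher means compound restores mutant binding toward wildtype level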
MEKK3-MEK5 inh: confirmation of inhibitors of MEK5 binding to human MEKK3 | AID 1894 | binding response (% of control), % at 10 µM | hit rate 1.8% among 5,900 | shares compounds with MEKK3 PB1 HTS | bead flow cytometry, Alexa488-MEK5 binding to MEKK3; hits give low values;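 active means binding response below 72% of control, or above a set upper limit, though filed actives all read lower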
Numbers stand for hits; n = inactive; x = no result given; [ ] = another dose, or the depositor's remark.

SMILES	MEKK3 PB1 HTS	MEKK2 WT-MEK5	UBC13 polyUb	MEKK2 mut-MEK5	MEKK2wt confirm	MEKK2mut confirm	MEKK3-MEK5 inh
CCCOc1ccc(C2=NNC(=O)CC2)cc1	68.0[inhibitor]	n	n	n	n	n	n
COc1ccc(-c2oc3ncnc(NCCCN4CCOCC4)c3c2-c2ccc(OC)cc2)cc1	n	138	n	n	n	n	n
O=C(C1CCCCN1S(=O)(=O)c1ccccc1[N+](=O)[O-])N1CCCCC1 (configuration not stated)	74.0[inhibitor]	n	n	n	n	n	n
CCOC(=O)Cn1c(COc2ccccc2OC)[n+](C)c2ccccc21	x	x	n	x	x	x	x
O=C(/C=C\c1ccc(-c2cccc([N+](=O)[O-])c2)o1)N1CCOCC1	n	n	n	n	x	x	x
N#CC1=C(N)Oc2n[nH]c(-c3cccs3)c2C1c1cccnc1 (configuration not stated)	123	n	n	n	n	n	n
CCOc1ccccc1NC(=O)C1CCN(C(=O)C2CC(=O)N(c3ccc(C)cc3)C2)CC1 (configuration not stated)	n	n	n	n	x	x	x
COc1ccc(/C=C2\SC(N3CCc4ccccc4C3)=NC2=O)cc1	131	n	n	n	n	n	n
CCOc1ccc(Cn2ccnc2)cc1[N+](=O)[O-]	129.0	n	n	n	n	n	n
CN(Cc1ccccc1)C(=S)Nc1ccc2nc3n(c(=O)c2c1)CCCCC3	n	n	n	n	x	x	x
COc1cc(Cl)c(C)cc1NC(=O)c1ccc(S(C)(=O)=O)cc1	45[inhibitor]	n	n	n	n	n	n
CN(C)CCP(=O)(c1ccccc1)c1ccccc1	n	n	n	n	x	x	x
CCN(CC)CCN(C(=O)c1ccc(S(=O)(=O)N2CCCC2)cc1)c1nc2cc(C)cc(C)c2s1	n	142	n	n	n	n	n
CCOC(=O)C1CCN(C(=O)c2cccc(NC(=O)C(CC)CC)c2)CC1	81[inhibitor]	n	n	n	n	n	n
Cc1cc(N/N=C/c2ccc(N(C)C)cc2)nc(NCc2ccccc2)n1	n	229	n	75	247	89	n
COc1ccc(Cl)cc1C(=O)NNC(=O)C1CCCO1 (configuration not stated)	x	x	n	x	x	x	x
CCn1c(O)c(/C=C/C=C/C=Nc2ccccc2)sc1=S	n	59[inhibitor]	n	n	n	n	n
CC(C)C[C@@H]1CN=C(N)N1C[C@@H]1CCCN1C[C@@H](C(C)C)N1C[C@@H](Cc2ccccc2)N(CCc2ccc(Cl)c(Cl)c2)C1=N	x	x	n	x	x	x	x
Cc1ccc(N=C(NO)c2nonc2N)c(C)c1	n	n	n	n	x	x	x
O=C(O)CC1(CC(=O)NCc2ccc(C(F)(F)F)cc2)CCCCC1	128	n	n	n	n	n	n
Cc1cc(C)cc(N2C(N)=NC(N)=NC2c2ccccc2F)c1 (configuration not stated)	n	n	n	n	x	x	x
CC(C)CCOc1cccc(OCC(=O)O)c1	183	n	n	n	n	n	n
O=C(CSc1ccc2nnc(-c3ccc(Cl)cc3)n2n1)N1CCCc2ccccc21	n	n	n	n	x	x	x
CC1(C)CC(O)(CNCc2ccc3c(c2)OCO3)CCO1 (configuration not stated)	2.0[inhibitor]	3.0[inhibitor]	n	n	n	n	n
CCOC(=O)c1c(N)sc2c1CCCC2	52[inhibitor]	n	n	n	n	n	n
SMILES	MEKK3 PB1 HTS	MEKK2 WT-MEK5	UBC13 polyUb	MEKK2 mut-MEK5	MEKK2wt confirm	MEKK2mut confirm	MEKK3-MEK5 inh
CCCC1=C(C(=O)OCC)C(c2ccc(OC)c(C)c2OC)C(C#N)=C(N)O1 (configuration not stated)	n	n	n	n	x	x	x
COc1ccc(C)cc1NC(=O)c1ccc(NS(=O)(=O)c2cccc3cccnc23)cc1	131.0	n	n	n	n	n	n
N=c1n(CCO)c2ccccc2n1CCOc1ccc(Cl)cc1Cl	n	148	n	n	n	n	n
COC(=O)C(NC(=O)c1ccccc1)(Nc1cc(C)cc(C)n1)C(F)(F)F (configuration not stated)	126	n	n	n	n	n	n
COc1ccc(S(=O)(=O)N2CCCC(C(=O)NCC3CCCO3)C2)cc1OC (configuration not stated)	n	n	n	n	x	x	x
Cc1ccc2sc(N(CCCN(C)C)C(=O)c3ccc(S(=O)(=O)N4CCCCCC4)cc3)nc2c1C	x	x	n	x	x	x	x
COC(=O)c1c(NC(=O)COC(=O)CCc2ccc(S(=O)(=O)N3CCOCC3)cc2)sc2c1CCC2	136	n	n	n	n	n	n
COc1ccc(C(=O)/C=C/c2cn(CN3CCN(C)CC3)c3ccccc23)cc1	x	x	n	x	x	x	x
O=C(COC(=O)c1ccc(S(=O)(=O)N2CCOCC2)cc1)NC1CCCCCCC1	n	n	n	n	x	x	x
CCN(CC)C(=O)CSc1nnc(NC(=O)CCc2ccccc2)s1	156.0	n	n	n	n	n	n
Cc1ccccc1C(=O)c1cccn1CC(=O)NCCN1CCN(c2cccc(C)c2C)CC1	n	144.0	n	n	n	n	n
COc1ccc(NC(=O)CSc2ccc3c4c(cccc24)C(=O)c2ccccc2-3)cc1	n	56.0[inhibitor]	n	n	n	n	n
O=C(Nc1ccc([N+](=O)[O-])cc1)c1cc(-c2ccccn2)nc2c(Cl)cccc12	n	n	n	n	x	x	x
O=C(C[n+]1cc(-c2ccc(Cl)cc2)n2c1CCC2)Nc1nc(-c2ccc(F)cc2)cs1	n	177	n	n	n	n	n
CCS(=O)(=O)c1ccc2oc(SCC(=O)c3ccco3)nc2c1	n	n	n	n	x	x	x
S=c1[nH]nc(COc2ccc(Cl)cc2)n1Cc1ccco1	155	n	n	n	n	n	n
Cc1cccc(NCC(=O)N/N=C/c2ccc(Br)cc2)c1	47.0[inhibitor]	n	n	n	n	n	n
Cc1cc(C(=O)OCC(=O)N(C)c2c(N)n(Cc3ccccc3)c(=O)[nH]c2=O)c(C)n1-c1ccccc1	x	x	n	x	x	x	x
CC(C)(C)c1cc(Cl)ccc1OCCOCCN1CCCC1	n	n	n	n	x	x	x
Cc1ccc(NC(=O)CN2C(=O)CSc3ccc(S(=O)(=O)N4CCCCC4)cc32)cc1	n	n	n	n	x	x	x
O=C(CCS(=O)(=O)c1ccc(Br)cc1)NC1CCCCCC1	n	n	n	n	x	x	x
Clc1ccc(Sc2oc(/C=N/n3cnnc3)cc2Br)cc1	n	n	n	n	x	x	x
O=C(NCc1ccc2c(c1)OCO2)C1CC(=O)N(CCc2ccc(Cl)cc2)C1 (configuration not stated)	n	n	n	n	x	x	x
COC(=O)Cc1cc(=O)n(-c2nc3ccccc3[nH]2)[nH]1	73[inhibitor]	n	n	n	n	n	n
Cc1ccc(OCC(=O)NNC(=O)C2CCCO2)c(C)c1 (configuration not stated)	n	n	n	n	x	x	x
Cc1cc(Cl)c2oc(C(=O)N3CCN(c4ccncc4)CC3)c(C)c2c1	n	147	n	25	n	n	n
CC[n+]1c(/C=C/Nc2ccccc2)oc2ccc(OC)cc21	n	n	n	n	x	x	x
